# Test system: Mel-DCC-11-R
# Test: cell viability relative to DMSO control (fraction of DMSO control); higher = less cytotoxic, active = 0.8 or less
# Details: 1 µM; 120 h; vemurafenib co-treatment 0 µM
# In short: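 The screen used 384-well plates acoustically pre-spotted with 315 approved anti-cancer drugs from TargetMol, each at 1 µM in duplicate. Into each well went 40 µl of cells, 2500 NHEM-hTERT immortalized melanocytes or 1500 of patient-derived Mel-DCC-11 or its resistant subline Mel-DCC-11-R, and plates were kept 120 h, with the subline also tested alongside 8 µM of its selecting drug. Readout was by ATPlite 1step luminescence. Viability values were normalised to vehicle-treated controls and averaged between duplicates.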
row,Compound,cell viability
1,O=NN(CCCl)C(=O)NC1CCCCC1 [Lomustine],0.985 (inactive)
2,Cc1nc(Nc2ncc(C(=O)Nc3c(C)cccc3Cl)s2)cc(N2CCN(CCO)CC2)n1 [Dasatinib],1.59 (inactive)
3,O=C(O)C1CSCN1 (stereo not given) [Thioproline],0.893 (inactive)
4,CCCCc1nc2cc(/C=C/C(=O)NO)ccc2n1CCN(CC)CC [Pracinostat],0.699 (active)
5,COc1cc([C@@H]2c3cc4c(cc3[C@@H](O[C@@H]3O[C@@H]5CO[C@@H](C)O[C@H]5[C@H](O)[C@H]3O)C3COC(=O)C32)OCO4)cc(OC)c1O (stereo not given in full) [Etoposide],1.26 (inactive)
6,Nc1c2ccccc2nc2ccccc12 [Aminacrine],1.26 (inactive)
7,O=C(/C=C/c1cccc(S(=O)(=O)Nc2ccccc2)c1)NO [Belinostat],0.839 (inactive)
8,COC(=O)N[C@@H](C)CNc1nccc(-c2cn(C(C)C)nc2-c2cc(Cl)cc(NS(C)(=O)=O)c2F)n1 [Encorafenib],0.802 (inactive)
9,CCc1cn([C@H]2C[C@H](O)[C@@H](CO)O2)c(=O)[nH]c1=O [Edoxudine],0.776 (active)
10,Nc1nc(Cl)nc2c1ncn2[C@H]1C[C@H](O)[C@@H](CO)O1 [Cladribine],0.977 (inactive)
11,COc1cc([C@H]2Oc3cc([C@H]4Oc5cc(O)cc(O)c5C(=O)[C@@H]4O)ccc3O[C@@H]2CO)ccc1O [Silibinin],0.799 (active)
12,CC1=C(/C=C/C(C)=C/C=C/C(C)=C/C(=O)O)C(C)(C)CCC1 [Tretinoin],0.946 (inactive)
13,CC(C)(S)[C@@H](N)C(=O)O [Artamine],1.12 (inactive)
14,CC1=C(CC(=O)O)c2cc(F)ccc2/C1=C\c1ccc(S(C)=O)cc1 (stereo not given) [Sulindac],0.986 (inactive)
15,C/C=C1/NC(=O)[C@H]2CSSCC/C=C/[C@H](CC(=O)N[C@H](C(C)C)C(=O)N2)OC(=O)[C@H](C(C)C)NC1=O [Romidepsin],0.0525 (active)
16,CC(COc1ccccc1)N(CCCl)Cc1ccccc1.Cl (stereo not given) [Phenoxybenzamine hydrochloride],1 (inactive)
17,Cn1nnc2c(C(N)=O)ncn2c1=O [Temozolomide],0.884 (inactive)
18,CN(C)CCOc1ccc(/C(=C(/CCCl)c2ccccc2)c2ccccc2)cc1 [Toremifene],0.887 (inactive)
19,COc1ccc(C[C@H](N)C(=O)N[C@H]2[C@@H](O)[C@H](n3cnc4c(N(C)C)ncnc43)O[C@@H]2CO)cc1.Cl.Cl [Puromycin dihydrochloride],0.309 (active)
20,CN(C)CCOc1ccc(/C(=C(/CCCl)c2ccccc2)c2ccccc2)cc1.O=C(O)CC(O)(CC(=O)O)C(=O)O [Toremifene citrate],0.981 (inactive)
21,CC(C)(CO)c1cc2cc(NC(=O)C3(c4ccc5c(c4)OC(F)(F)O5)CC3)c(F)cc2n1C[C@@H](O)CO,1.18 (inactive)
22,CC/C(=C(\c1ccc(O)cc1)c1ccc(OCCNC)cc1)c1ccccc1 [(E/Z)-Endoxifen],1.15 (inactive)
23,CCc1cnn2c(NCc3ccc[n+]([O-])c3)cc(N3CCCC[C@H]3CCO)nc12 [Dinaciclib],0.062 (active)
24,Cc1nc(Nc2ncc(C(=O)Nc3c(C)cccc3Cl)s2)cc(N2CCN(CCO)CC2)n1.O [Dasatinib monohydrate],1.65 (inactive)
25,Cc1cc(Nc2ncc(Cl)c(Nc3ccccc3S(=O)(=O)C(C)C)n2)c(OC(C)C)cc1C1CCNCC1,1.17 (inactive)

# — the supplement of paper PMC12808144
